Our source for the inhibition values is PubChem BioAssay AID565 (University of Pittsburgh Molecular Library Screening Center, 2006).

The campaign covered roughly 65,000 compounds. About 1,200 (1.8%) were called active. For the sample, actives were picked, then their nearest neighbours and some compounds at random. Values without a mark were called inactive. Cut-off read from the data, not from the text of the source: active = inhibition above about 50%; inactive = the rest.

The target of this experiment is Gag-Pol polyprotein (Human immunodeficiency virus type 1 group M subtype B (isolate HXB2)) (UniProt P04585). Nature of the experiment: blockers of HIV-1 RNase H RNA/DNA cleavage – biochemical, fluorescence, primary screen (AID 565). Particulars: RT-RNase H RNA/DNA duplex cleavage, at 10 µM, hits give high values.
In the case of `CCOC(=O)CSC1=C(C#N)C(c2sccc2C)CC(=O)N1` (stereo not drawn), the inhibition (usually the change of the read-out against control, counted positive when it falls) was -2.34%.
Then `CCOC(=O)N1CCN(CC(=O)c2c(C)[nH]c3ccccc23)CC1`, with -4.83%; and `Cc1ccnc(-n2sc3ccccc3c2=O)n1`, with 84.5% (active); and `CC(C)CCNC(=O)C1CCCN(S(=O)(=O)c2ccc(F)cc2)C1` (stereo not drawn), with -4.63%.
Turning to `O=C(Nc1ccc(-c2nnc(-c3ccccc3)o2)cc1)c1ccc(Br)o1`, the inhibition was -4.57%.
On to `Cn1c(=O)[nH]c(=O)c2c1nc(N1CCCCCC1)n2CC(=O)c1ccccc1`, for which the inhibition is 1.85%.
The figure for `Cn1c(=NC(=O)c2ccco2)sc2cccc(F)c21` is -27.2%; for `Cc1cccc(NC(=O)COc2ccc(Br)cc2C)n1` it is -9.39%.
For `Cc1cccc(-n2c(N)cc(=O)nc2SC(C)C(=O)NC2CCCCC2)c1` (stereo not drawn), the inhibition is -4.66%.
The figure for `Cc1ccc(OCCCC(=O)N2CCOCC2)c(C)c1` is -20.5%.
In the case of `O=C(O)c1cccc2c1C(=O)N(C1CCCCC1)C2`, the inhibition was -4.3%.
For `CCOc1ccc(NC(=O)N2CCN(CC)CC2)cc1`, the inhibition is -4.55%.
`CSCCC1NC2(C(=O)Nc3ccc(Cl)cc32)[C@@H]2C(=O)N(C3CCCC3)C(=O)[C@H]12` (stereo partly drawn): the inhibition was 2.23%.
In the case of `CS(=O)(=O)N(CC(=O)N1CCN(c2cccc(Cl)c2)CC1)c1ccccc1`, the inhibition was -9.31%.
The figure for `Cc1ccc2c(c1)sc1ncc(NC(=O)c3ccccc3)c(=O)n12` is 68.4% (active); for `COC(=O)c1sc(=S)n(-c2ccccc2)c1N` it is 88.6% (active); for `CCOc1cc(/C=N/O)cc(Br)c1OC` it is -18.2%.
For the compound `COc1ccccc1Cn1c(=S)[nH]c2cc(C(=O)N3CCN(C)CC3)ccc2c1=O`, the inhibition was -5.95%.
For `O=C(CCSCCc1ccccn1)Nc1nccs1`, the inhibition is -23.9%.
Regarding `CCn1cc(NC(=O)Nc2ccc(OC)c(OC)c2)c(C(N)=O)n1`, the inhibition is 9.07%.
For `CCOC(=O)CSc1nc2c(c(=O)n(C)c(=O)n2C)n1Cc1ccccc1F`, the inhibition is -12.1%.
As to `COCCNC(=O)COc1ccc(C)c(C)c1`, the inhibition was -5.41%.
Take `O=C(CN1CCN(CC(=O)Nc2ccc3c(c2)OCO3)CC1)Nc1ccc(F)cc1`: the inhibition was -10.3%.
`O=C(CN1C(=O)CSc2ncccc21)N1CCOCC1`: the inhibition is -4.9%.
As to `CCCC(=O)N1CCc2[nH]c3ccccc3c2C1`, the inhibition was 51.2% (active).
For the compound `O=C(c1ccc2c(c1)OCO2)N1CCNc2ccccc2C1`, the inhibition is -5.92%.
In the case of `COCC(=O)Nc1nnc(COc2ccccc2)s1`, the inhibition was -3.37%.
Consider `CCCCCOC(=O)NCCOC(=O)Nc1ccc(C(=O)OCC)cc1`, for which the inhibition is -14%.
As to `CCOC(=O)CSc1nc2c(sc(=S)n2CCc2ccccc2)c(=O)n1Cc1ccco1`, the inhibition is 60.1% (active).
With `CCOC(=O)CSc1nnc(-c2ccncc2)o1`, the inhibition was -9.52%.
For the compound `Cc1nc(NC(=O)CCC(=O)O)sc1C(=O)N(C)C`, the inhibition was 0.73%.
For `Cc1ccccc1NC(=O)Cc1nnc(SCC(=O)N2CCN(c3ccccc3)CC2)n1C`, the inhibition was 1.53%.
For `COc1ccc(Cc2nnc(NS(=O)(=O)Cc3ccccc3)s2)cc1`, the inhibition is 1.94%.
For the compound `CCN(CC)CCCNC(=O)c1cc(-c2cccc(Cl)c2)on1`, the inhibition was -16%.
`COCCNC(=O)C(c1ccc(C)o1)N(Cc1ccccc1)C(=O)Cn1nnc2ccccc21` (stereo not drawn): the inhibition is 5.47%.
For the compound `Cc1cc(C(F)(F)F)nn1-c1nc(-c2ccco2)cc(C(F)(F)F)n1`, the inhibition was 94.4% (active).
Then `O=C(Nc1ccc(-c2nnc(-c3ccccc3)o2)cc1)C1CCCO1` (stereo not drawn), with 4.33%; and `N#Cc1cccc(CSc2nnc(CCCO)n2-c2ccccc2)c1`, with -5.32%; and `C/C(=C\C(=O)c1ccc(Br)cc1)N1CCCCC1`, with -18.6%.
With `Cc1ccc(Nc2nc(CSc3nnnn3-c3ccccc3)cc(=O)[nH]2)cc1`, the inhibition was 2.45%.
In the case of `Nc1cc(=O)nc(SCc2ccccc2)n1Cc1ccco1`, the inhibition is -80.9%.
Consider `CCCSc1nc2c(c(=O)[nH]c(=O)n2C)n1CCc1ccccc1`, for which the inhibition was -11.9%.
`CCc1ccccc1NC(=O)CSc1nnc([C@@H](NC(=O)OC(C)(C)C)C(C)C)o1`: the inhibition was -2.47%.
The figure for `Cn1c(CNc2nc(-c3ccccc3)cs2)nnc1SCC(=O)c1ccccc1` is -5.65%; for `CCOC(=O)c1sc(/N=C/Nc2nc(C)c(C(=O)OCC)s2)nc1C` it is 66.5% (active); for `CSc1ccc(-c2c(C#N)c(N)nc3c2c(C)nn3-c2ccccc2)cc1` it is -4.17%.
The figure for `CCc1nc(Nc2ccc3nccnc3c2)c2oc3ccccc3c2n1` is -0.27%; for `COc1cccc(-n2c(SCC(=O)NC3CCCCC3)nc3n[nH]c(C)c3c2=N)c1` it is -20%.
Consider `COC(=O)N(c1ccc(OC)cc1)P1(=S)OCCC(C)O1` (stereo not drawn), for which the inhibition was 94.7% (active).
Then `c1coc(-c2nc3nc4ccccc4n3nc2-c2ccco2)c1`, with -3.81%; and `COc1ccc(CCNC(=O)CSc2nnc(CNC(=O)c3cccs3)o2)cc1OC`, with 4.42%.
The figure for `N#Cc1c(NC(=O)CCCN2C(=O)c3ccccc3C2=O)oc(-c2ccccc2)c1-c1ccccc1` is 19%.
Regarding `COC(=O)c1ccc(OC(=O)c2nn(C)cc2Cl)c(OC)c1`, the inhibition was -6.66%.
Consider `CCOC(=O)C1CCN(Cc2coc3ccc(Cl)cc3c2=O)CC1`, for which the inhibition is 2.73%.
As for `CC(C)(C)c1ccc(C(=O)CSc2ncn[nH]2)cc1`, the inhibition was 82.3% (active).
Consider `COc1ccccc1NC(=O)c1ccc(C)s1`, for which the inhibition was -6.32%.
In the case of `c1ccc(-n2ncc3c2ncn2c(CSc4nc5ccccc5s4)nnc32)cc1`, the inhibition is 63.5% (active).
As to `CN1CCC2(CC1)NC(=O)NC2=O`, the inhibition is -0.41%.
For `Cc1ccc(NC(=O)c2nc[nH]c2C(=O)N2CCCCC2)c(C(=O)c2ccccc2)c1`, the inhibition was 2.94%.
Consider `CCCc1nc2ccccc2c(=O)n1NC(=O)c1c(O)c2ccccc2[nH]c1=O`, for which the inhibition was -19.6%.
Consider `COc1ccc(C(=O)Nc2c(N)nc(SCC(=O)N3CCC(C)CC3)[nH]c2=O)cc1OC`, for which the inhibition is -4.95%.
For `COc1ccc(OC)c(Nc2nc(-c3ccc(O)c(O)c3)cs2)c1`, the inhibition was 71.9% (active).
As for `COc1ccccc1CNC(=O)CCCn1c(=O)c2ccccc2n(CC(=O)NC2CCCC2)c1=O`, the inhibition is -18.8%.
Take `CCN(CC)S(=O)(=O)c1ccc2nc(COC(=O)c3n[nH]c4ccccc34)[nH]c2c1`: the inhibition was 55.6% (active).
For `N#Cc1ccccc1-n1c(N)c(C(=O)N2CCCC2)sc1=S`, the inhibition was 68% (active).
For `CN1CCc2c(sc3c2c(NCc2ccco2)nc2nnnn23)C1`, the inhibition was 1.26%.
Turning to `CNC(=O)CN1C(=O)c2ccccc2S1(=O)=O`, the inhibition was 4.74%.
Then `O=P(O)(CP(=O)(c1ccccc1)c1ccccc1)c1ccccc1`, with -16.3%.
For `COc1ccc(Cc2nnc(NC(=O)Cc3cccs3)s2)cc1`, the inhibition was 70.2% (active).
On to `Cc1ccc(S(=O)(=O)C2(S(=O)(=O)c3ccc(C)cc3)CCCC2)cc1`, for which the inhibition was -7.65%.
As for `CCc1ccc2oc(-c3ccc(N)cc3)nc2c1`, the inhibition is -12.6%.
For `CCOC(=O)c1sc(NC(=O)c2cc(S(=O)(=O)N3CCOCC3)ccc2C)nc1C`, the inhibition is 3.07%.
For `N#C/C(=C1\CCCN1)c1nc(-c2ccccc2)cs1`, the inhibition was -34%.
On to `CC(=O)Nc1nonc1-c1nc2ccccc2n1Cc1ccccn1`, for which the inhibition is -10.2%.
For the compound `O=c1cc(O)nc(SCc2ccccc2Cl)[nH]1`, the inhibition was -21.4%.
For the compound `COc1ccc(CCNC(=O)c2ccc3c(c2)NC(=O)C(N2CCOCC2)S3)cc1OC` (stereo not drawn), the inhibition is -10.7%.
Then `COc1ccc(Nc2oc(-c3ccccc3Cl)nc2C#N)cc1`, with 54.5% (active).
Regarding `CC1CCc2c(sc(NC(=O)c3ccc(Cn4cc(Br)cn4)o3)c2C(N)=O)C1` (stereo not drawn), the inhibition was 88.6% (active).
On to `CCCC(NS(=O)(=O)c1ccc(OC)cc1)C(=O)O` (stereo not drawn), for which the inhibition was -5.87%.
Regarding `Cc1cnc(NC(=O)CSc2nnc(-c3ccccc3)n2Cc2ccccc2)s1`, the inhibition was -0.4%.
The figure for `O=C(Nc1ccc2c(c1)OCCO2)C1CCCN(c2ncccn2)C1` (stereo not drawn) is 7.08%.
`O=C(Nc1cc(N2CCOCC2)ncn1)NC1(C(F)(F)F)Oc2ccc(Cl)cc2O1` (stereo not drawn): the inhibition is 62.3% (active).
On to `CN(C)Cc1c(O)ccc2occ(C(O)c3ccccc3)c12` (stereo not drawn), for which the inhibition was 2.07%.
`CC(=O)Nc1cccc2c1[n+]([O-])c(C)c(C)[n+]2[O-]`: the inhibition is -5.6%.
For the compound `O=C(Nc1nccs1)C1CCCN1S(=O)(=O)c1cccc2cccnc12` (stereo not drawn), the inhibition is -30.1%.
As to `Cc1nc2ccccc2c(=O)n1CCCn1ccnc1`, the inhibition is -6.99%.
Take `COc1ccc(CN2C(=O)CN=C2Nc2ccc(C)cc2C)cc1`: the inhibition was -7.04%.
Turning to `O=C(O)C1CCCN(S(=O)(=O)c2cccc3cccnc23)C1` (stereo not drawn), the inhibition was -3.84%.
As to `Cc1nc2nc(COc3ccccc3)[nH]n2c(=O)c1C`, the inhibition was -3.44%.
`O=c1nc2s/c(=C\c3ccco3)c(=O)n2nc1Cc1ccccc1`: the inhibition is 5.64%.
Take `CCOC(=O)c1c(NC(=O)c2cccs2)sc(C)c1C`: the inhibition was -2.71%.
The figure for `Cc1csc(NC(=O)NC2(C(F)(F)F)Oc3ccccc3O2)n1` is 74.1% (active).
The figure for `NC(=O)CSC1=Nc2ccccc2C2=NC(CCC(=O)NCc3ccc(F)cc3)C(=O)N12` (stereo not drawn) is -6.32%.
Then `c1ccc(-c2nnc3n2NC(c2ccc4c(c2)OCO4)S3)cc1` (stereo not drawn), with 67.9% (active).
On to `COc1nc(OC)nc(N(C)CCO)n1`, for which the inhibition is -8.92%.
Turning to `O=P(O)(CN1CCCCC1)CN1CCCCC1`, the inhibition is -5.45%.
As to `Cc1ccccc1NC(=O)c1ccccc1`, the inhibition was -3.87%.
Then `O=C(CCn1c(=S)[nH]c2ccccc2c1=O)NCCCN1CCCC1=O`, with -8.03%.
